# Source: PubChem BioAssay
# Records with an inconclusive call do not appear. Activity calls are given as the source filed them. Unless noted, no rule for the calls is given here.
# Key:
# [1] = Cy5 fluorescence quenching or enhancement artefacts, artefact control for HCV NS3 helicase inhibitor project, biochemical, LOPAC1280 (AID 687037); settings: Cy5-DNA-NS3h complex fluorescence interference counterscreen
# [2] = system: Neuropilin-2 / VEGF-C interaction (human); assay: inhibitors of NRP2–VEGF-C binding, biochemical, microplate binding format, z-score (AID 743281); settings: microplate NRP2/VEGF-C binding assay; stronger effect = lower value
# [3] = growth inhibition of DIPG glioma cells, dose response, cell-based, SU-DIPG-XIII, MIPE4.0, CellTiter-Glo, qHTS (AID 1347061; cut-off not given, nearly all actives have AC50 up to about 37 µM;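 also: cells exposed to compound for 48 hours before readout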); settings: SU-DIPG-XIII viability, CellTiter-Glo ATP luminescence
# [4] = growth inhibition of DIPG glioma cells, dose response, cell-based, JHH-DIPG-1, MIPE4.0, CellTiter-Glo, qHTS (AID 1347062; cut-off not given, nearly all actives have AC50 up to about 27 µM); settings: JHH-DIPG-1 viability, CellTiter-Glo ATP luminescence
# [5] = SU-DIPG-VI glioma cell viability, MIPE4.0 library, CellTiter-Glo luminescence, qHTS (AID 1347066; cut-off not given, nearly all actives have AC50 up to about 30 µM;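 also: cells exposed to compound for 48 hours before readout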); settings: CellTiter-Glo ATP luminescence
# [6] = phospholipid biosynthesis inhibitors in animal cells, primary screen, cell-based, LOPAC library, screen 4 (AID 1347384); settings: phospholipid biosynthesis inhibition screen, at 10 µM
# [7] = biological target: ATP-dependent translocase ABCB1 (Homo sapiens) (UniProt P08183); assay: MDR1 (ABCB1) efflux transporter inhibition, cell-based (AID 377; in the data active = fluorescence slope change above about 50%); settings: MDR1-expressing cells, fluorescent substrate accumulation slope; stronger effect = higher value; concentration not given here
# ATP-dependent translocase ABCB1 (Homo sapiens), sequence (P08183 whole entry, looked up): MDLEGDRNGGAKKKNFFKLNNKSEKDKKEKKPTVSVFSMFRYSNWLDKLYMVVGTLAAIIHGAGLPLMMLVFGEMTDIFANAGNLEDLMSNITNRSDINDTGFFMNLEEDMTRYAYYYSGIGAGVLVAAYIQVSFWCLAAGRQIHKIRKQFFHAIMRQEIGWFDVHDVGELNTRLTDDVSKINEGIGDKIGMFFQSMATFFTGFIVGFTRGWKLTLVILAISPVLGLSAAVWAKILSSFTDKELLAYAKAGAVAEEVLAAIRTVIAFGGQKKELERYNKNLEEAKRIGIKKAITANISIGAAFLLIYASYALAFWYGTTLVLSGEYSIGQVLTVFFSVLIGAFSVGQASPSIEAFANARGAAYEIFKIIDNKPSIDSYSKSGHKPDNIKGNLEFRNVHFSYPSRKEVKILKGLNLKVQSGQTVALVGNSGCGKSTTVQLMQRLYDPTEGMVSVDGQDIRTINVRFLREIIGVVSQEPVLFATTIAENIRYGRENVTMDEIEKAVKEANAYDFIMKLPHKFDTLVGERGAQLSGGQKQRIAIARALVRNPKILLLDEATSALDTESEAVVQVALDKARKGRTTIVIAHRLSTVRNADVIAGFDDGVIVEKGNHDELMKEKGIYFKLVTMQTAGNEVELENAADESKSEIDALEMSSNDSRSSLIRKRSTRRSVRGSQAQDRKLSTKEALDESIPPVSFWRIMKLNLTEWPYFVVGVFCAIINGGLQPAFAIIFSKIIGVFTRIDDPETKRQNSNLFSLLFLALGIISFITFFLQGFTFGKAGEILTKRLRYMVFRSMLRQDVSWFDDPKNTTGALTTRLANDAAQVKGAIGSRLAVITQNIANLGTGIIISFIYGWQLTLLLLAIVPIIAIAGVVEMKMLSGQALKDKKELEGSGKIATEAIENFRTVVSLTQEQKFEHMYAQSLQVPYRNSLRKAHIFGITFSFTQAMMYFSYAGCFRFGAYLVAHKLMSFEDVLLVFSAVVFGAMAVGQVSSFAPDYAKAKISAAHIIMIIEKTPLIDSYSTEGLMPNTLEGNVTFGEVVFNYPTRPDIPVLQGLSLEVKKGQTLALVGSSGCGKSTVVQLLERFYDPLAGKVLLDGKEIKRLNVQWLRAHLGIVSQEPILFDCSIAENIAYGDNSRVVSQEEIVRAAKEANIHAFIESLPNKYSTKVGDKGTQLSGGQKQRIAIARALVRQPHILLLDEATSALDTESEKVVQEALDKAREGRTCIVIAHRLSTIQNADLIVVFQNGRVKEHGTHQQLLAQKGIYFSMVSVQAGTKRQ
# [8] = reducers of polyQ inclusions in PC12 cells, cell-based, NGF-treated PC12, GFPQ80 (AID 1614); settings: PC12 NGF-treated GFP-polyQ80 inclusion reduction;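 also: lower means fewer inclusions and 0 means no inclusions at all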
# [9] = circadian clock period modulators, cell-based, LOPAC library, luminescence reporter (AID 2774); settings: circadian reporter cells, at 7 µM, actives lie on both sides;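 also: values are relative to mean of DMSO wells on each plate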
# [10] = growth inhibition of DIPG glioma cells, dose response, cell-based, SU-DIPG-XVII, MIPE5.0, CellTiter-Glo, qHTS (AID 1347060; cut-off not given, nearly all actives have AC50 up to about 26 µM;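 as to AC50: cells exposed to compound for 48 hours before viability readout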); settings: SU-DIPG-XVII viability, CellTiter-Glo ATP luminescence
# [11] = growth inhibition of DIPG glioma cells, dose response, cell-based, SU-DIPG-IV, MIPE4.0, CellTiter-Glo, qHTS (AID 1347063; cut-off not given, nearly all actives have AC50 up to about 30 µM;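 also: compound exposure lasted 48 hours before the viability readout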); settings: SU-DIPG-IV viability, CellTiter-Glo ATP luminescence
# [12] = growth inhibition of DIPG glioma cells, dose response, cell-based, SU-DIPG-XIII, MIPE5.0, CellTiter-Glo, qHTS (AID 1347064; cut-off not given, nearly all actives have AC50 up to about 23 µM;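 also: cells exposed to compound for 48 hours before the viability read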); settings: SU-DIPG-XIII viability, CellTiter-Glo ATP luminescence
# [13] = viability loss in pontine glioma line – cell-based, SU-DIPG-XXV, MIPE5.0, CellTiter-Glo, qHTS, dose response (AID 1347065; cut-off not given, nearly all actives have AC50 up to about 26 µM;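 also: cells exposed to compound for 48 hours before ATP readout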); settings: CellTiter-Glo ATP luminescence
# [14] = JHH-DIPG-1 glioma cell viability, MIPE5.0 library, CellTiter-Glo luminescence, qHTS (AID 1347067; cut-off not given, nearly all actives have AC50 up to about 26 µM;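 also: cells exposed to compound for 48 hours before readout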); settings: JHH-DIPG-1 glioma viability, CellTiter-Glo ATP luminescence
# [15] = SU-DIPG-XXV glioma cell viability, MIPE5.0 library, qHTS (AID 1347068; cut-off not given, nearly all actives have IC50 up to about 30 µM)
compound,measurement,setting,value
COc1cc2nc(N(C)CCCNC(=O)C3CCCO3)nc(N)c2cc1OC (stereo not drawn),fluorescence ratio (interference),[1],1 (inactive)
same,z-score,[2],-0.33 (inactive)
same,outcome,[3],inactive
same,outcome,[4],inactive
same,outcome,[5],inactive
same,outcome,[6],inactive
NCc1ccc(S(N)(=O)=O)cc1,fluorescence slope change,[7],164% (active)
same,inclusion score,[8],2
OCCN1CCN(CCCN2c3ccccc3Sc3ccc(C(F)(F)F)cc32)CC1,fluorescence slope change,[7],91.3% (active)
same,period change,[9],0.01 h (inactive)
same,fluorescence ratio (interference),[1],0.9 (inactive)
same,z-score,[2],0.247 (inactive)
same,AC50,[10],10.5 µM (active)
same,AC50,[11],18.7 µM (active)
same,AC50,[12],9.34 µM (active)
same,AC50,[13],7.42 µM (active)
same,AC50,[14],3.72 µM (active)
same,outcome,[6],inactive
Cc1ncc([N+](=O)[O-])n1CC(C)O (stereo not drawn),z-score,[2],0.376 (inactive)
same,outcome,[10],inactive
same,outcome,[4],inactive
same,outcome,[11],inactive
same,outcome,[5],inactive
same,outcome,[14],inactive
same,outcome,[15],inactive
O=C1C(CCS(=O)c2ccccc2)C(=O)N(c2ccccc2)N1c1ccccc1 (stereo not drawn),fluorescence slope change,[7],61.4% (active)
same,inclusion score,[8],1.5
CO[C@@]1(NC(=O)Cc2cccs2)C(=O)N2C(C(=O)O)=C(COC(N)=O)CS[C@@H]21,fluorescence slope change,[7],94% (active)
same,inclusion score,[8],2
O=C1NC(=O)C(c2ccccc2)(c2ccccc2)N1,inclusion score,[8],2
same,period change,[9],0.02 h (inactive)
same,fluorescence ratio (interference),[1],1 (inactive)
same,outcome,[6],inactive
CC(=O)CCCCn1c(=O)c2c(ncn2C)n(C)c1=O,fluorescence slope change,[7],121% (active)
same,inclusion score,[8],2
same,period change,[9],0.02 h (inactive)
same,fluorescence ratio (interference),[1],1 (inactive)
same,z-score,[2],-0.728 (inactive)
same,outcome,[6],inactive
c1ccc2c(c1)CCCC2C1=NCCN1 (stereo not drawn),fluorescence slope change,[7],13.8% (inactive)
same,inclusion score,[8],2
same,period change,[9],-0.02 h (inactive)
same,fluorescence ratio (interference),[1],1 (inactive)
same,outcome,[6],inactive
CN(C)CCCN1c2ccccc2Sc2ccc(Cl)cc21,period change,[9],-0.035 h (inactive)
same,fluorescence ratio (interference),[1],1 (inactive)
same,outcome,[6],inactive
CCN(CC)CCOC(=O)c1ccc(N)cc1,inclusion score,[8],1.5
same,period change,[9],-0.065 h (inactive)
same,fluorescence ratio (interference),[1],1 (inactive)
same,outcome,[6],inactive
CC(N=C(NC#N)Nc1ccncc1)C(C)(C)C (stereo not drawn),fluorescence slope change,[7],190% (active)
same,period change,[9],0.07 h (inactive)
same,fluorescence ratio (interference),[1],1 (inactive)
same,z-score,[2],-0.52 (inactive)
same,outcome,[6],inactive
NS(=O)(=O)c1cc(C2(O)NC(=O)c3ccccc32)ccc1Cl (stereo not drawn),fluorescence slope change,[7],22.1% (inactive)
same,inclusion score,[8],2
CC(C)NCC(O)c1cc(O)cc(O)c1 (stereo not drawn),fluorescence slope change,[7],14.9% (inactive)
same,inclusion score,[8],2
same,period change,[9],-0.17 h (inactive)
same,fluorescence ratio (interference),[1],0.9 (inactive)
same,outcome,[6],inactive
Cc1nc2ccccn2c(=O)c1CCN1CCC(C(=O)c2ccc(F)cc2)CC1,period change,[9],-0.415 h (inactive)
same,fluorescence ratio (interference),[1],1 (inactive)
same,z-score,[2],-1.94 (inactive)
same,outcome,[6],inactive
CN(C)CCC=C1c2ccccc2CCc2ccccc21,period change,[9],0.175 h (inactive)
same,fluorescence ratio (interference),[1],0.9 (inactive)
same,outcome,[6],inactive
CC(CN1c2ccccc2Sc2ccccc21)N(C)C (stereo not drawn),period change,[9],0.14 h (inactive)
same,fluorescence ratio (interference),[1],1 (inactive)
same,outcome,[6],inactive
C[C@H](CS)C(=O)N1CCC[C@H]1C(=O)O,inclusion score,[8],2
same,period change,[9],0.01 h (inactive)
same,fluorescence ratio (interference),[1],1 (inactive)
same,outcome,[6],inactive
Nc1ccc(S(=O)(=O)c2ccc(N)cc2)cc1,inclusion score,[8],2
CC(C)(C)NCC(O)c1cc(O)cc(O)c1 (stereo not drawn),fluorescence slope change,[7],23.2% (inactive)
same,inclusion score,[8],2
same,period change,[9],0.03 h (inactive)
same,fluorescence ratio (interference),[1],1 (inactive)
same,outcome,[6],inactive
NS(=O)(=O)c1cc2c(cc1C(F)(F)F)NCNS2(=O)=O,inclusion score,[8],2
OCCN1CCN(CCCN2c3ccccc3Sc3ccc(Cl)cc32)CC1,fluorescence slope change,[7],181% (active)
same,period change,[9],-0.035 h (inactive)
same,fluorescence ratio (interference),[1],1 (inactive)
same,outcome,[6],inactive
O=C(CCCN1CC=C(n2c(=O)[nH]c3ccccc32)CC1)c1ccc(F)cc1,fluorescence slope change,[7],53.4% (active)
same,z-score,[2],0.0538 (inactive)
NC(=O)N1c2ccccc2C=Cc2ccccc21,inclusion score,[8],2
same,period change,[9],0.01 h (inactive)
same,fluorescence ratio (interference),[1],1 (inactive)
same,outcome,[6],inactive
CN(C)CCC[C@@]1(c2ccc(F)cc2)OCc2cc(C#N)ccc21,z-score,[2],0.314 (inactive)
Cc1ccc(Cl)c(Nc2ccccc2C(=O)O)c1Cl,fluorescence slope change,[7],27.6% (inactive)
same,inclusion score,[8],2
same,period change,[9],0.13 h (inactive)
same,fluorescence ratio (interference),[1],1 (inactive)
same,outcome,[6],inactive
CCN(CC)CCNC(=O)c1ccc(N)cc1,inclusion score,[8],2
same,period change,[9],0.185 h (inactive)
same,fluorescence ratio (interference),[1],1 (inactive)
same,outcome,[6],inactive
CCOC(=O)[C@H](CCc1ccccc1)N[C@@H](C)C(=O)N1Cc2ccccc2C[C@H]1C(=O)O,inclusion score,[8],2.5
CN(C)CCOC(C)(c1ccccc1)c1ccccn1 (stereo not drawn),inclusion score,[8],2
same,period change,[9],0.205 h (inactive)
same,fluorescence ratio (interference),[1],1.1 (inactive)
same,z-score,[2],-0.0183 (inactive)
same,outcome,[6],inactive
CCCCC1=NC2(CCCC2)C(=O)N1Cc1ccc(-c2ccccc2-c2nn[nH]n2)cc1,z-score,[2],0.146 (inactive)
Nc1nc(N)c2nc(-c3ccccc3)c(N)nc2n1,period change,[9],0.185 h (inactive)
same,fluorescence ratio (interference),[1],1 (inactive)
same,outcome,[6],inactive
CN(C)C(=O)Oc1ccc[n+](C)c1,inclusion score,[8],2
same,period change,[9],0.015 h (inactive)
same,fluorescence ratio (interference),[1],1 (inactive)
same,outcome,[6],inactive
CCCNC(=O)NS(=O)(=O)c1ccc(Cl)cc1,fluorescence slope change,[7],6.6% (inactive)
same,inclusion score,[8],2
same,period change,[9],0.055 h (inactive)
same,fluorescence ratio (interference),[1],1 (inactive)
same,outcome,[6],inactive
CC(=O)Nc1nnc(S(N)(=O)=O)s1,inclusion score,[8],2
same,period change,[9],0.15 h (inactive)
same,fluorescence ratio (interference),[1],1 (inactive)
same,outcome,[6],inactive
C=C(CC)C(=O)c1ccc(OCC(=O)O)c(Cl)c1Cl,fluorescence slope change,[7],85.9% (active)
CSc1ccc2c(c1)N(CCC1CCCCN1C)c1ccccc1S2 (stereo not drawn),period change,[9],-0.225 h (inactive)
same,fluorescence ratio (interference),[1],0.9 (inactive)
same,outcome,[6],inactive
CCCCNC(=O)NS(=O)(=O)c1ccc(C)cc1,inclusion score,[8],2
same,period change,[9],0 h (inactive)
same,fluorescence ratio (interference),[1],1 (inactive)
same,outcome,[6],inactive
CCN(CC)CCOC(=O)C1(C2CCCCC2)CCCCC1,period change,[9],0.005 h (inactive)
same,fluorescence ratio (interference),[1],1 (inactive)
same,outcome,[6],inactive
